# Data: publication PMC7862700, “An all-to-all approach to the identification of sequence-specific readers for epigenetic DNA modifications on cytosine”
# Key:
# Assay in all cases: DAPPL (digital affinity profiling via proximity ligation, sequencing); 10 mM Tris-HCl pH 7.5, 50 mM NaCl, 1 mM DTT, 4% glycerol, room temperature, 30 min; GST-TFs on glutathione beads, 16-mer random dsDNA library, 0.1% formaldehyde crosslink after washing; high values mean tight binding
# [1] = biological target: T1, FLI1 (Homo sapiens, UniProt Q01543 1-452); settings: protein: recombinant; tags: N-terminal GST; dsDNA, one strand shown
# T1 sequence: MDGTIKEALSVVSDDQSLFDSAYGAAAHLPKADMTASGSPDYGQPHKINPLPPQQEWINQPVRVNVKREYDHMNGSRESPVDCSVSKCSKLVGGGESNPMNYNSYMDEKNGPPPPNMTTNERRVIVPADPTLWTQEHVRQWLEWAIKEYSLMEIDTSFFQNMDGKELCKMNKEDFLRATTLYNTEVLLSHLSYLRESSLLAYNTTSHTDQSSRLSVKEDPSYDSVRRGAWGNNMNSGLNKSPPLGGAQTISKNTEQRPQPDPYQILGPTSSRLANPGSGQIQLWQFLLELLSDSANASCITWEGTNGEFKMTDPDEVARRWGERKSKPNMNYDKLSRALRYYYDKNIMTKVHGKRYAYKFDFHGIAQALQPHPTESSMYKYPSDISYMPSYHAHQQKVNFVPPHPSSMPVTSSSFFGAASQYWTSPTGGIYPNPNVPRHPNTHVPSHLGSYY
# How it was run: (§1)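 GST fusions of human transcription factors were expressed in yeast and captured with glutathione beads. Once given DNA barcodes and pooled alongside a tag-only sample, they were incubated for 30 min at room temperature with 200 nmole of a random double-stranded 16-mer DNA library in Tris/NaCl/DTT/glycerol buffer, then washed, crosslinked (0.1% formaldehyde), proximity-ligated, PCR-amplified and sequenced on an Illumina NextSeq500. The binding signal of each hexamer is its read frequency for a factor divided by its frequency for the tag-only sample.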
# [2] = biological target: T2, ELK1 (Homo sapiens, UniProt P19419 1-428); settings: protein: recombinant; tags: N-terminal GST; dsDNA, one strand shown
# T2 sequence: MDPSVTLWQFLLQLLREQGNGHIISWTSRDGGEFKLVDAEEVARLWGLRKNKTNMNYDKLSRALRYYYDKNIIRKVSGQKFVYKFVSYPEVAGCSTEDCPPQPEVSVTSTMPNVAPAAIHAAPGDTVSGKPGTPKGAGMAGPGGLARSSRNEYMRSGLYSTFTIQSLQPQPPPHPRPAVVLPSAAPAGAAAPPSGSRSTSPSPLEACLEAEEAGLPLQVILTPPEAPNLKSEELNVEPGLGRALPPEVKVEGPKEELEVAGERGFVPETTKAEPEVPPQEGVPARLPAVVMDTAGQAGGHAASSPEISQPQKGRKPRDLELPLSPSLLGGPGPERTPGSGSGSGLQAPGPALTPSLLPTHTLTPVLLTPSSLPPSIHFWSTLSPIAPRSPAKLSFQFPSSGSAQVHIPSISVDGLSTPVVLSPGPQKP
# How it was run: as §1
# [3] = biological target: T3, GABPA (Homo sapiens, UniProt Q06546 1-454); settings: protein: recombinant; tags: N-terminal GST; dsDNA, one strand shown
# T3 sequence: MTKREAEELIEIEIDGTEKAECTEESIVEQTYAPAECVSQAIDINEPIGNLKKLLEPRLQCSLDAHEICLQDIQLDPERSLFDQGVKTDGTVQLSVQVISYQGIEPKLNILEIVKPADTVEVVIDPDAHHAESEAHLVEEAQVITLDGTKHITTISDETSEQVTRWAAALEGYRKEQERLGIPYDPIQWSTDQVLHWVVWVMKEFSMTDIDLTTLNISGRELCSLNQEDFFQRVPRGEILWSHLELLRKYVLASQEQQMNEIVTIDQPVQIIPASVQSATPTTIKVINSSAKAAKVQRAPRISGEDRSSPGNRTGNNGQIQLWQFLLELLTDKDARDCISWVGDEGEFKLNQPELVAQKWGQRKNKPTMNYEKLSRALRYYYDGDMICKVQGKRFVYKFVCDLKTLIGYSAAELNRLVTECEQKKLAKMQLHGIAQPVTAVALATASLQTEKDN
# How it was run: as §1
# [4] = biological target: T4, ERG (Homo sapiens, UniProt P11308 1-479); settings: protein: recombinant; tags: N-terminal GST; dsDNA, one strand shown
# T4 sequence: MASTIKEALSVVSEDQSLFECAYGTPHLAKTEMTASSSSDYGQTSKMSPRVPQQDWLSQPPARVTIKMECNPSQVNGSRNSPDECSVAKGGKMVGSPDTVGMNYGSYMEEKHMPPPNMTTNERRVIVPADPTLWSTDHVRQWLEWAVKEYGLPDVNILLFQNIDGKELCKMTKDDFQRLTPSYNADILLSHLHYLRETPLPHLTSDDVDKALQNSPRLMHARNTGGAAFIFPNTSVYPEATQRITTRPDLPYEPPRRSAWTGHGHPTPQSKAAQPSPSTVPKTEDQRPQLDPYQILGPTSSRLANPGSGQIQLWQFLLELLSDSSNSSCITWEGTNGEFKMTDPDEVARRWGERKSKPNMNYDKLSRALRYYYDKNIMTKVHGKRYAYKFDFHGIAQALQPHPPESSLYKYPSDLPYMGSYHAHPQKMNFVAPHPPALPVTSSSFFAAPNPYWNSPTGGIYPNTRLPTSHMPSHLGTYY
# How it was run: as §1
# [5] = biological target: ELF1 (Homo sapiens, UniProt P32519 1-619); settings: protein: recombinant; tags: N-terminal GST; dsDNA, one strand shown
# How it was run: as §1
# [6] = biological target: T5, EHF (Homo sapiens, UniProt Q9NZC4 1-300); settings: protein: recombinant; tags: N-terminal GST; dsDNA, one strand shown
# T5 sequence: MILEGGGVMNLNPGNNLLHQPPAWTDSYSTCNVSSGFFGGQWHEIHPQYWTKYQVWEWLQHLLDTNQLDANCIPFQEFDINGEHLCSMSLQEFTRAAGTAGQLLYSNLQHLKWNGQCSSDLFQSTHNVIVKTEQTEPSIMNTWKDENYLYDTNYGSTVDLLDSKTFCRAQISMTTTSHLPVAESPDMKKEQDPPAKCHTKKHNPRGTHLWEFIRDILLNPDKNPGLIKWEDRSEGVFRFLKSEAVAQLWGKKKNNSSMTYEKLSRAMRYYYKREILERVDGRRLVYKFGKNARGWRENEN
# How it was run: as §1
# [7] = biological target: SPI1 (Homo sapiens, UniProt P17947 1-270); settings: protein: recombinant; tags: N-terminal GST; dsDNA, one strand shown
# How it was run: as §1
# [8] = biological target: SPIB (Homo sapiens, UniProt Q01892 1-262); settings: protein: recombinant; tags: N-terminal GST; dsDNA, one strand shown
# How it was run: as §1
# [9] = biological target: T6, ELK3 (Homo sapiens, UniProt P41970 1-407); settings: protein: recombinant; tags: N-terminal GST; dsDNA, one strand shown
# T6 sequence: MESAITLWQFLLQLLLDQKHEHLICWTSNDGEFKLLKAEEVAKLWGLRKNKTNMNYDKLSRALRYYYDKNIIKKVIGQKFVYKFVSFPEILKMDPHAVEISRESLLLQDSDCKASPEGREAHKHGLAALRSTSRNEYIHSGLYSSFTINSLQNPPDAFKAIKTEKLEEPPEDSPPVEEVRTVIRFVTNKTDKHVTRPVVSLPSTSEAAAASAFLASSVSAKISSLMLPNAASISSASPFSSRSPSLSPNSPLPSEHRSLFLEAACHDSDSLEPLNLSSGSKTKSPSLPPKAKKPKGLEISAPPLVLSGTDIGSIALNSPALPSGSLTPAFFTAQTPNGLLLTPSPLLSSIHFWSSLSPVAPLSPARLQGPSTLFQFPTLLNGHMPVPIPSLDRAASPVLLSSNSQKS
# How it was run: as §1
# [10] = biological target: T7, FEV (Homo sapiens, UniProt Q99581 1-238); settings: protein: recombinant; tags: N-terminal GST; dsDNA, one strand shown
# T7 sequence: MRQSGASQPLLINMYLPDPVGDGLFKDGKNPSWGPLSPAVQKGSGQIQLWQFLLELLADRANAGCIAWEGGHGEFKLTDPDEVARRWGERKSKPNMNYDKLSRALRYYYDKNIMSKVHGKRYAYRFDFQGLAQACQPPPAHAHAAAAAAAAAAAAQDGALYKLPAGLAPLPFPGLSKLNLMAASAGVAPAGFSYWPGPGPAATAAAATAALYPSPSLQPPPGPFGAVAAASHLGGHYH
# How it was run: as §1
# [11] = biological target: ETV5 (Homo sapiens, UniProt P41161 1-510); settings: protein: recombinant; tags: N-terminal GST; dsDNA, one strand shown
# How it was run: as §1
# [12] = biological target: HSF1 (Homo sapiens, UniProt Q00613 1-529); settings: protein: recombinant; tags: N-terminal GST; chain copies: 3; dsDNA, one strand shown
# How it was run: as §1
# [13] = biological target: T8, SPIC (Homo sapiens, UniProt Q8N5J4 1-248); settings: protein: recombinant; tags: N-terminal GST; dsDNA, one strand shown
# T8 sequence: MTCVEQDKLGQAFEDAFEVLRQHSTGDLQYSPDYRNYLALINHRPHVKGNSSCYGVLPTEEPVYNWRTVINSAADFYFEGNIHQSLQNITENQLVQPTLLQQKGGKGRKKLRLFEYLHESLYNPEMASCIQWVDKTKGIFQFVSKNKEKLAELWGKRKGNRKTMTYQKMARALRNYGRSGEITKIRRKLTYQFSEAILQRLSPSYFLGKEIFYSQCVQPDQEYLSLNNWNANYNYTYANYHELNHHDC
# How it was run: as §1
# [14] = biological target: ELF4 (Homo sapiens, UniProt Q99607 1-663); settings: protein: recombinant; tags: N-terminal GST; dsDNA, one strand shown
# How it was run: as §1
# [15] = biological target: T9, ELK4 (Homo sapiens, UniProt P28324-2 1-405); settings: protein: recombinant; tags: N-terminal GST; dsDNA, one strand shown
# T9 sequence: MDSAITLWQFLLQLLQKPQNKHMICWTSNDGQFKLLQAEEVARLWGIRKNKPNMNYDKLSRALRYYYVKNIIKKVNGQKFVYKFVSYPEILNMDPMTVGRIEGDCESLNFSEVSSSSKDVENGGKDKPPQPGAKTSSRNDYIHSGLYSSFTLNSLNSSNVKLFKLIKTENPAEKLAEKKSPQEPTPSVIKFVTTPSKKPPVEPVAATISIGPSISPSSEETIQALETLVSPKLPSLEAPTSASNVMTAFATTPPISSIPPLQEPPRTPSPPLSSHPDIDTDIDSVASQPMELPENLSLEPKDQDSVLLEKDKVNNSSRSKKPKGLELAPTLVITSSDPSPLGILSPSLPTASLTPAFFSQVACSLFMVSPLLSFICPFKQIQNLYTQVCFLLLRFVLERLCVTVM
# How it was run: as §1
# [16] = biological target: T10, ETV2 (Homo sapiens, UniProt O00321 1-342); settings: protein: recombinant; tags: N-terminal GST; dsDNA, one strand shown
# T10 sequence: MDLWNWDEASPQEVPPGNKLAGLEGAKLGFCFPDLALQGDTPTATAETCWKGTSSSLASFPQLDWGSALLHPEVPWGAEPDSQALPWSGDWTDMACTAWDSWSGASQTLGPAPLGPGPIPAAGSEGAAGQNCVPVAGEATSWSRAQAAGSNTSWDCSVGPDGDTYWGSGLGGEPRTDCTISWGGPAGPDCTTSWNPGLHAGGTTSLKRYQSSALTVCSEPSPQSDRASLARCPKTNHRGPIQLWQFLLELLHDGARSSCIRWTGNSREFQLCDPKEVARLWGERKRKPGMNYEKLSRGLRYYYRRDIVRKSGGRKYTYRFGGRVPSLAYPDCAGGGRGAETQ
# How it was run: as §1
# [17] = biological target: T11, ELF3 (Homo sapiens, UniProt P78545 1-371); settings: protein: recombinant; tags: N-terminal GST; dsDNA, one strand shown
# T11 sequence: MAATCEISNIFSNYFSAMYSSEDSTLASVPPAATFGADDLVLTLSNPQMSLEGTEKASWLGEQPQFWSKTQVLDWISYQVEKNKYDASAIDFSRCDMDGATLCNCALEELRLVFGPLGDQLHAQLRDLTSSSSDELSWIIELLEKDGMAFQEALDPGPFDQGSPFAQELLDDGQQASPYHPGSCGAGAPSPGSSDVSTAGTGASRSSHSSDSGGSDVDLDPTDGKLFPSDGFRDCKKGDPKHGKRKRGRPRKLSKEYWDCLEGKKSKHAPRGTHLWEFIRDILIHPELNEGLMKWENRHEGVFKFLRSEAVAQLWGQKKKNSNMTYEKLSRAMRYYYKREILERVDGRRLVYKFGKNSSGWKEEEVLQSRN
# How it was run: as §1
# [18] = biological target: CRX (Homo sapiens, UniProt O43186 1-299); settings: protein: recombinant; tags: N-terminal GST; dsDNA, one strand shown
# How it was run: as §1
# [19] = biological target: ETV1 (Homo sapiens, UniProt P50549 1-477); settings: protein: recombinant; tags: N-terminal GST; dsDNA, one strand shown
# How it was run: as §1
# CRX, sequence (O43186 whole entry): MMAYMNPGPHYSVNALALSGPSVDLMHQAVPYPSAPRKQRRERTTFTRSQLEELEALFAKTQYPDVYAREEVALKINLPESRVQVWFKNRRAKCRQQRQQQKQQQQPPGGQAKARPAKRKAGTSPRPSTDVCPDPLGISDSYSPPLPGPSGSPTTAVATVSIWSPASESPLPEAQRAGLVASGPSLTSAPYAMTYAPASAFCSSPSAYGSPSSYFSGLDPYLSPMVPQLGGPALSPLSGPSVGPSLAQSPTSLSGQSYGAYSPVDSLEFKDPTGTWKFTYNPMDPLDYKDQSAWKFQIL
# SPIB, sequence (Q01892 whole entry): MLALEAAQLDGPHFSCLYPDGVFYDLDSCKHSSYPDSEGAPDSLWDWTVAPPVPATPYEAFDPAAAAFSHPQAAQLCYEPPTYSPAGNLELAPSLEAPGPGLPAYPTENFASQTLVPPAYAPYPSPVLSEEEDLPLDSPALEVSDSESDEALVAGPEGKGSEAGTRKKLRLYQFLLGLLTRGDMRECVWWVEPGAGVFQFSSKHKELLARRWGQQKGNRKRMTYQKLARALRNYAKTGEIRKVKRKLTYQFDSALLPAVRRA
# ETV1, sequence (P50549 whole entry): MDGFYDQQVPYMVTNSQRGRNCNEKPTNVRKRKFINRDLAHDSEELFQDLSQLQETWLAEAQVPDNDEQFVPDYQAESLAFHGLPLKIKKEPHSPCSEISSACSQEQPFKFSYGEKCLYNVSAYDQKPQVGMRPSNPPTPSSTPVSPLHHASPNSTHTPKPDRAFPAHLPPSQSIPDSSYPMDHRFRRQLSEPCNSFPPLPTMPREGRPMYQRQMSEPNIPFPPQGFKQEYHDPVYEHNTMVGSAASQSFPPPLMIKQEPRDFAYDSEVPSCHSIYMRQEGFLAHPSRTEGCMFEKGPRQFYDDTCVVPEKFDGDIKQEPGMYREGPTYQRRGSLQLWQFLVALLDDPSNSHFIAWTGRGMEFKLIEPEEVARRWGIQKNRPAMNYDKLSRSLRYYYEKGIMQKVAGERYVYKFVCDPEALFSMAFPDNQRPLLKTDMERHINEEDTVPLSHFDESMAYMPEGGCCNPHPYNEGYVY
# ELF4, sequence (Q99607 whole entry): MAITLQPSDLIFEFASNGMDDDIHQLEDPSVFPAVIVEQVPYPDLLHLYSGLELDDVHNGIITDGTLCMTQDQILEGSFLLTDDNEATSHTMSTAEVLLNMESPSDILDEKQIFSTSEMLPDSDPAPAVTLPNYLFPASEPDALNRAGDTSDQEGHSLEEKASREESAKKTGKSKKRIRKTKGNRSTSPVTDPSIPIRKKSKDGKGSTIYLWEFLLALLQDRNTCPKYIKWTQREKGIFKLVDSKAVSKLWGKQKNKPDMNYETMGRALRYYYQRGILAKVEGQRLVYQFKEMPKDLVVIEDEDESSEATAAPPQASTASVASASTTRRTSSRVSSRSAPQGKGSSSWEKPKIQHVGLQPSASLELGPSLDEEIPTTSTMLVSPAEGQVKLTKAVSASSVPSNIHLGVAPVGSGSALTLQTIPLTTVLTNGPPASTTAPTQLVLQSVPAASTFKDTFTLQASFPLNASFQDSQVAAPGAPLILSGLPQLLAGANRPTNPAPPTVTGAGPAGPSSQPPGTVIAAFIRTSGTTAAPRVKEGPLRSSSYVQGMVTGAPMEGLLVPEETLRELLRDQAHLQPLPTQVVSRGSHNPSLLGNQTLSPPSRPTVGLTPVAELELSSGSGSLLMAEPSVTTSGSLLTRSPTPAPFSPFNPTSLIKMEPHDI
# HSF1, sequence (Q00613 whole entry): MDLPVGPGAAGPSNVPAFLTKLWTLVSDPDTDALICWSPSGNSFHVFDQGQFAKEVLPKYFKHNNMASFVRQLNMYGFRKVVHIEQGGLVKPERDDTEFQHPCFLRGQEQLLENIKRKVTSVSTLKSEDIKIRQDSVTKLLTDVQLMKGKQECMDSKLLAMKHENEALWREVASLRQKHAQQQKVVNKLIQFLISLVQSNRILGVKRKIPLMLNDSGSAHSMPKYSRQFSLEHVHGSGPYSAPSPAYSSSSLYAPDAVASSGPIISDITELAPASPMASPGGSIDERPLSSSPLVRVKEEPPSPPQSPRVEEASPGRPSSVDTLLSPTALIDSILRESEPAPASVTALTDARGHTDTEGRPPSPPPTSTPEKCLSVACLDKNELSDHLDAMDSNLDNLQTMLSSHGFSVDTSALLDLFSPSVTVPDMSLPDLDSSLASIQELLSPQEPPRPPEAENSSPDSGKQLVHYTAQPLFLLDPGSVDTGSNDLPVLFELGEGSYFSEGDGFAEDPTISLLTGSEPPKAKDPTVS
# ETV5, sequence (P41161 whole entry): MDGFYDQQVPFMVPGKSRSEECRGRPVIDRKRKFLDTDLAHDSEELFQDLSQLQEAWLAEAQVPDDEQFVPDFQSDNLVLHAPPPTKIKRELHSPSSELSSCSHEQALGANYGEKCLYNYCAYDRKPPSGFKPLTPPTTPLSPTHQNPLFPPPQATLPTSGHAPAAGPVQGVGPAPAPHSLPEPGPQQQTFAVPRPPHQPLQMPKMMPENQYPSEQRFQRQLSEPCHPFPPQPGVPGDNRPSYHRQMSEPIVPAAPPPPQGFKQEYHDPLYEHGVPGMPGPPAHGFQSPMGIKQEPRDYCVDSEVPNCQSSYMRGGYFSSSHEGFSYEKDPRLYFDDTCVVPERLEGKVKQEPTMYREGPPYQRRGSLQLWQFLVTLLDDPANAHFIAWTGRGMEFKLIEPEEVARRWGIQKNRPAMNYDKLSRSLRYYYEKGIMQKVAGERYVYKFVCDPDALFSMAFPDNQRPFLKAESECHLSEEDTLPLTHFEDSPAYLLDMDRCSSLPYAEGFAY
# ELF1, sequence (P32519 whole entry): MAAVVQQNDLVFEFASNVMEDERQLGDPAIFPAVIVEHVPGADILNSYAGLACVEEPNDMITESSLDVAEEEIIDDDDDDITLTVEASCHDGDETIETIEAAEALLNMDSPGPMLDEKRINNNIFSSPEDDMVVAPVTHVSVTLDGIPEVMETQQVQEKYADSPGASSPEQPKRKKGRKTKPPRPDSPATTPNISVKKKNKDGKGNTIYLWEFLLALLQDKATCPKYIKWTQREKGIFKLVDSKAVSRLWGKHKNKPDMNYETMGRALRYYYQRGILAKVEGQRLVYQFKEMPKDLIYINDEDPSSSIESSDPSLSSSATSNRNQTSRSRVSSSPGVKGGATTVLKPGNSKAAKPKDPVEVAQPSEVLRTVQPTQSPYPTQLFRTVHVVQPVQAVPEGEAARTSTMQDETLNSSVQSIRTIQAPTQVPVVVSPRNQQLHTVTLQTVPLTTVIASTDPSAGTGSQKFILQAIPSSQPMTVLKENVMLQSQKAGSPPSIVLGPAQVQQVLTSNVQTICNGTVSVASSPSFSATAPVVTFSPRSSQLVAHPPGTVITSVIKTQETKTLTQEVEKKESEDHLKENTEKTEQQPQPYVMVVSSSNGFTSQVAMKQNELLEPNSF
sequence,measurement,setting,value
TTTGAA,binding signal,[1],"1.22 fold enrichment (6-mer frequency, TF over GST control)"
same,binding signal,[2],"1.09 fold enrichment (6-mer frequency, TF over GST control)"
same,binding signal,[3],"1.2 fold enrichment (6-mer frequency, TF over GST control)"
same,binding signal,[4],"1.21 fold enrichment (6-mer frequency, TF over GST control)"
same,binding signal,[5],"1.23 fold enrichment (6-mer frequency, TF over GST control)"
same,binding signal,[6],"1.24 fold enrichment (6-mer frequency, TF over GST control)"
same,binding signal,[7],"1.2 fold enrichment (6-mer frequency, TF over GST control)"
same,binding signal,[8],"1.2 fold enrichment (6-mer frequency, TF over GST control)"
same,binding signal,[9],"1.17 fold enrichment (6-mer frequency, TF over GST control)"
same,binding signal,[10],"1.13 fold enrichment (6-mer frequency, TF over GST control)"
same,binding signal,[11],"1.26 fold enrichment (6-mer frequency, TF over GST control)"
same,binding signal,[12],"1.24 fold enrichment (6-mer frequency, TF over GST control)"
same,binding signal,[13],"1.24 fold enrichment (6-mer frequency, TF over GST control)"
same,binding signal,[14],"1.32 fold enrichment (6-mer frequency, TF over GST control)"
same,binding signal,[15],"1.34 fold enrichment (6-mer frequency, TF over GST control)"
same,binding signal,[16],"1.38 fold enrichment (6-mer frequency, TF over GST control)"
same,binding signal,[17],"1.3 fold enrichment (6-mer frequency, TF over GST control)"
same,binding signal,[18],"1.28 fold enrichment (6-mer frequency, TF over GST control)"
same,binding signal,[19],"1.19 fold enrichment (6-mer frequency, TF over GST control)"
